From PubChem BioAssay (NCATS)
Results filed as inconclusive are left out. Active and inactive are the calls of the source. Unless noted, calls follow the shape of the full dose curve.

Legend:
[1] = Primary qHTS for inhibitors of SARS-S pseudo-typed particle cell entry (AID 1479145); also: nearly all actives have a fitted effect of over 45% in size
[2] = Primary qHTS for Huh7 cytotoxicity: counterscreen for inhibitors of MERS-S pseudotyped particle cell entry (AID 1479147)
[3] = Primary qHTS for inhibitors of MERS-S pseudo-typed particle cell entry (AID 1479149); also: nearly all actives have a fitted effect of over 60% in size
[4] = Primary qHTS for Vero E6 cytotoxicity: counterscreen for inhibitors of SARS-S pseudo-typed particle cell entry (AID 1479150)
[5] = Primary qHTS for inhibitors of La Crosse Virus (LACV) - induced cell death in SH-SY5Y cells (AID 1508616; active = well fitted inhibition curve with a large enough effect;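 also: top concentration of the series differs between compounds; higher means more rescue of cells from virus-induced death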)
Outline: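 Readout was luminescence from ATPLite 1step added after a 6-day LACV infection (0.01 MOI) of SH-SY5Y cells that had received pin-transferred compound 24 hr after seeding.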

Measured: Potency

Oc1ccc(Cl)cc1
inactive: all assays above

CC(=O)Nc1ccc(CC(=O)O)cc1
inactive: [1] | [2] | [4]

COP(=S)(OC)Oc1cc(Cl)c(Cl)cc1Cl
inactive: all assays above

C[C@]12CC[C@H]3[C@@H](CCC4=CC(=O)CC[C@@H]43)[C@@H]1CC[C@@H]2OC(=O)CCC1CCCCC1
inactive: all assays above

C[C@]12CC[C@H]3[C@@H](CCC4=CC(=O)CC[C@@H]43)[C@@H]1CC[C@@H]2OC(=O)CCc1ccco1
inactive: all assays above

CC(C(=O)O)c1cccc(Oc2ccccc2)c1 (stereo not given)
inactive: [1] | [2] | [4]

CO[C@@]1(NC(=O)Cc2cccs2)C(=O)N2C(C(=O)O)=C(COC(N)=O)CS[C@@H]21
not listed: [5]
inactive: all other assays above

COP(=S)(OC)Oc1ccc(SC)c(C)c1
inactive: all assays above

Nc1cc(C(Cl)=C(Cl)Cl)c(S(N)(=O)=O)cc1S(N)(=O)=O
inactive: [1] | [2] | [4]

Nc1ccc(S(=O)(=O)c2ccc(N)cc2)cc1
inactive: [1] | [2] | [4]

CCN[C@H]1CN(CCCOC)S(=O)(=O)c2sc(S(N)(=O)=O)cc21
inactive: [1] | [2] | [4]

Nc1ncnc2nc[nH]c12
inactive: [1] | [2] | [4]

O=C(O)CCCC[C@@H]1SC[C@@H]2NC(=O)N[C@@H]21
inactive: [1] | [2] | [4]
